# Measurements published in the supplement of paper PMC4466140.
# Target: AgAbp1
# Assay: SPOT peptide array binding signal intensity (averaged, normalized) (arbitrary units (background-subtracted, floor 0; scale differs between SH3 domains)); higher = stronger binding of the SH3 domain to the peptide
# In short: (§1)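 E. coli BL21(DE3) was used to express GST-fused SH3 domains from four yeast species, which were then purified on glutathione Sepharose. These were incubated at 10 μg/ml in TBS-based blocking buffer overnight at 4°C on cellulose membranes carrying synthetic 15-mer peptides, in which cysteines were replaced by serines. Binding signal is the replicate average of normalized, background-subtracted spot intensity, in arbitrary units that differ between domains.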
row,Binder,SPOT peptide array binding signal intensity
1,GAGERPRLVPRPINV,13

# Target: AgBbc1
# Assay: as above
# In short: as §1
row,Binder,SPOT peptide array binding signal intensity
1,GAGERPRLVPRPINV,148

# Target: AgBem1-D1
# Assay: as above
# In short: as §1
row,Binder,SPOT peptide array binding signal intensity
1,GAGERPRLVPRPINV,23

# Target: AgBzz1-D1
# Assay: as above
# In short: as §1
row,Binder,SPOT peptide array binding signal intensity
1,GAGERPRLVPRPINV,27

# Target: AgBzz1-D2
# Assay: as above
# In short: as §1
row,Binder,SPOT peptide array binding signal intensity
1,GAGERPRLVPRPINV,33

# Target: AgCyk3
# Assay: as above
# In short: as §1
row,Binder,SPOT peptide array binding signal intensity
1,GAGERPRLVPRPINV,6

# Target: AgFus1
# Assay: as above
# In short: as §1
row,Binder,SPOT peptide array binding signal intensity
1,GAGERPRLVPRPINV,4.5

# Target: AgHof1
# Assay: as above
# In short: as §1
row,Binder,SPOT peptide array binding signal intensity
1,GAGERPRLVPRPINV,8.5

# Target: AgHse1
# Assay: as above
# In short: as §1
row,Binder,SPOT peptide array binding signal intensity
1,GAGERPRLVPRPINV,≤ 0

# Target: AgLsb1
# Assay: as above
# In short: as §1
row,Binder,SPOT peptide array binding signal intensity
1,GAGERPRLVPRPINV,9

# Target: AgLsb4
# Assay: as above
# In short: as §1
row,Binder,SPOT peptide array binding signal intensity
1,GAGERPRLVPRPINV,28

# Target: AgMyo5
# Assay: as above
# In short: as §1
row,Binder,SPOT peptide array binding signal intensity
1,GAGERPRLVPRPINV,0.5

# Target: AgNbp2
# Assay: as above
# In short: as §1
row,Binder,SPOT peptide array binding signal intensity
1,GAGERPRLVPRPINV,≤ 0

# Target: AgRvs167
# Assay: as above
# In short: as §1
row,Binder,SPOT peptide array binding signal intensity
1,GAGERPRLVPRPINV,2

# Target: AgSho1
# Assay: as above
# In short: as §1
row,Binder,SPOT peptide array binding signal intensity
1,GAGERPRLVPRPINV,≤ 0

# Target: AgSla1-D1-D2
# Assay: as above
# In short: as §1
row,Binder,SPOT peptide array binding signal intensity
1,GAGERPRLVPRPINV,≤ 0

# Target: AgSla1-D3
# Assay: as above
# In short: as §1
row,Binder,SPOT peptide array binding signal intensity
1,GAGERPRLVPRPINV,1

# Target: CaAbp1-D1
# Assay: as above
# In short: as §1
row,Binder,SPOT peptide array binding signal intensity
1,GAGERPRLVPRPINV,17

# Target: CaAbp1-D2
# Assay: as above
# In short: as §1
row,Binder,SPOT peptide array binding signal intensity
1,GAGERPRLVPRPINV,8

# Target: CaBbc1
# Assay: as above
# In short: as §1
row,Binder,SPOT peptide array binding signal intensity
1,GAGERPRLVPRPINV,314

# Target: CaBem1-D1
# Assay: as above
# In short: as §1
row,Binder,SPOT peptide array binding signal intensity
1,GAGERPRLVPRPINV,68.5

# Target: CaBzz1-D1
# Assay: as above
# In short: as §1
row,Binder,SPOT peptide array binding signal intensity
1,GAGERPRLVPRPINV,109

# Target: CaBzz1-D2
# Assay: as above
# In short: as §1
row,Binder,SPOT peptide array binding signal intensity
1,GAGERPRLVPRPINV,51.2

# Target: CaCyk3
# Assay: as above
# In short: as §1
row,Binder,SPOT peptide array binding signal intensity
1,GAGERPRLVPRPINV,285

# Target: CaFus1
# Assay: as above
# In short: as §1
row,Binder,SPOT peptide array binding signal intensity
1,GAGERPRLVPRPINV,≤ 0

# Target: CaHof1
# Assay: as above
# In short: as §1
row,Binder,SPOT peptide array binding signal intensity
1,GAGERPRLVPRPINV,0.5

# Target: CaHse1
# Assay: as above
# In short: as §1
row,Binder,SPOT peptide array binding signal intensity
1,GAGERPRLVPRPINV,≤ 0

# Target: CaLsb1
# Assay: as above
# In short: as §1
row,Binder,SPOT peptide array binding signal intensity
1,GAGERPRLVPRPINV,0.75

# Target: CaLsb4
# Assay: as above
# In short: as §1
row,Binder,SPOT peptide array binding signal intensity
1,GAGERPRLVPRPINV,102

# Target: CaMyo5
# Assay: as above
# In short: as §1
row,Binder,SPOT peptide array binding signal intensity
1,GAGERPRLVPRPINV,6.5

# Target: CaNbp2
# Assay: as above
# In short: as §1
row,Binder,SPOT peptide array binding signal intensity
1,GAGERPRLVPRPINV,≤ 0
2,RKLRTVPGVPLIHLT,281

# Target: CaRvs167
# Assay: as above
# In short: as §1
row,Binder,SPOT peptide array binding signal intensity
1,GAGERPRLVPRPINV,3.5
2,RKLRTVPGVPLIHLT,24.3

# Target: CaRvs167-3
# Assay: as above
# In short: as §1
row,Binder,SPOT peptide array binding signal intensity
1,GAGERPRLVPRPINV,≤ 0
2,RKLRTVPGVPLIHLT,7.25

# Target: CaSho1
# Assay: as above
# In short: as §1
row,Binder,SPOT peptide array binding signal intensity
1,GAGERPRLVPRPINV,21
2,RKLRTVPGVPLIHLT,3.5

# Target: CaSla1-D1-D2
# Assay: as above
# In short: as §1
row,Binder,SPOT peptide array binding signal intensity
1,GAGERPRLVPRPINV,15.5
2,RKLRTVPGVPLIHLT,20

# Target: CaSla1-D3
# Assay: as above
# In short: as §1
row,Binder,SPOT peptide array binding signal intensity
1,GAGERPRLVPRPINV,0.75
2,RKLRTVPGVPLIHLT,≤ 0

# Target: ScAbp1
# Assay: as above
# In short: as §1
row,Binder,SPOT peptide array binding signal intensity
1,GAGERPRLVPRPINV,10
2,RKLRTVPGVPLIHLT,14

# Target: ScBbc1
# Assay: as above
# In short: as §1
row,Binder,SPOT peptide array binding signal intensity
1,GAGERPRLVPRPINV,29.5
2,RKLRTVPGVPLIHLT,21

# Target: ScBem1-D1
# Assay: as above
# In short: as §1
row,Binder,SPOT peptide array binding signal intensity
1,GAGERPRLVPRPINV,≤ 0
2,RKLRTVPGVPLIHLT,27.5

# Target: ScBzz1-D1
# Assay: as above
# In short: as §1
row,Binder,SPOT peptide array binding signal intensity
1,GAGERPRLVPRPINV,13
2,RKLRTVPGVPLIHLT,10

# Target: ScBzz1-D2
# Assay: as above
# In short: as §1
row,Binder,SPOT peptide array binding signal intensity
1,GAGERPRLVPRPINV,44.5
2,RKLRTVPGVPLIHLT,1.5

# Target: ScCyk3
# Assay: as above
# In short: as §1
row,Binder,SPOT peptide array binding signal intensity
1,GAGERPRLVPRPINV,53
2,RKLRTVPGVPLIHLT,9

# Target: ScFus1
# Assay: as above
# In short: as §1
row,Binder,SPOT peptide array binding signal intensity
1,GAGERPRLVPRPINV,≤ 0
2,RKLRTVPGVPLIHLT,37

# Target: ScHof1
# Assay: as above
# In short: as §1
row,Binder,SPOT peptide array binding signal intensity
1,GAGERPRLVPRPINV,3.25
2,RKLRTVPGVPLIHLT,1

# Target: ScHse1
# Assay: as above
# In short: as §1
row,Binder,SPOT peptide array binding signal intensity
1,GAGERPRLVPRPINV,4.5
2,RKLRTVPGVPLIHLT,178

# Target: ScLsb1
# Assay: as above
# In short: as §1
row,Binder,SPOT peptide array binding signal intensity
1,GAGERPRLVPRPINV,98.2
2,RKLRTVPGVPLIHLT,1.5

# Target: ScLsb2
# Assay: as above
# In short: as §1
row,Binder,SPOT peptide array binding signal intensity
1,GAGERPRLVPRPINV,4.5
2,RKLRTVPGVPLIHLT,2

# Target: ScLsb3
# Assay: as above
# In short: as §1
row,Binder,SPOT peptide array binding signal intensity
1,GAGERPRLVPRPINV,531
2,RKLRTVPGVPLIHLT,1030

# Target: ScLsb4
# Assay: as above
# In short: as §1
row,Binder,SPOT peptide array binding signal intensity
1,GAGERPRLVPRPINV,20
2,RKLRTVPGVPLIHLT,22

# Target: ScMyo3
# Assay: as above
# In short: as §1
row,Binder,SPOT peptide array binding signal intensity
1,GAGERPRLVPRPINV,47.5
2,RKLRTVPGVPLIHLT,≤ 0

# Target: ScMyo5
# Assay: as above
# In short: as §1
row,Binder,SPOT peptide array binding signal intensity
1,GAGERPRLVPRPINV,4
2,RKLRTVPGVPLIHLT,2

# Target: ScNbp2
# Assay: as above
# In short: as §1
row,Binder,SPOT peptide array binding signal intensity
1,GAGERPRLVPRPINV,8
2,RKLRTVPGVPLIHLT,1190

# Target: ScPex13
# Assay: as above
# In short: as §1
row,Binder,SPOT peptide array binding signal intensity
1,GAGERPRLVPRPINV,1
2,RKLRTVPGVPLIHLT,59.5

# Target: ScRvs167
# Assay: as above
# In short: as §1
row,Binder,SPOT peptide array binding signal intensity
1,GAGERPRLVPRPINV,91.3
2,RKLRTVPGVPLIHLT,1390

# Target: ScSho1
# Assay: as above
# In short: as §1
row,Binder,SPOT peptide array binding signal intensity
1,GAGERPRLVPRPINV,13.5
2,RKLRTVPGVPLIHLT,110

# Target: ScSla1-D1-D2
# Assay: as above
# In short: as §1
row,Binder,SPOT peptide array binding signal intensity
1,GAGERPRLVPRPINV,25.5
2,RKLRTVPGVPLIHLT,73

# Target: ScSla1-D3
# Assay: as above
# In short: as §1
row,Binder,SPOT peptide array binding signal intensity
1,GAGERPRLVPRPINV,20
2,RKLRTVPGVPLIHLT,23.5

# Target: SpAbp1-D1
# Assay: as above
# In short: as §1
row,Binder,SPOT peptide array binding signal intensity
1,GAGERPRLVPRPINV,11
2,RKLRTVPGVPLIHLT,17.5

# Target: SpBbc1
# Assay: as above
# In short: as §1
row,Binder,SPOT peptide array binding signal intensity
1,GAGERPRLVPRPINV,22.8
2,RKLRTVPGVPLIHLT,≤ 0

# Target: SpBzz1-D1
# Assay: as above
# In short: as §1
row,Binder,SPOT peptide array binding signal intensity
1,GAGERPRLVPRPINV,384
2,RKLRTVPGVPLIHLT,71.5

# Target: SpBzz1-D2
# Assay: as above
# In short: as §1
row,Binder,SPOT peptide array binding signal intensity
1,GAGERPRLVPRPINV,0.75
2,RKLRTVPGVPLIHLT,≤ 0

# Target: SpCyk3
# Assay: as above
# In short: as §1
row,Binder,SPOT peptide array binding signal intensity
1,GAGERPRLVPRPINV,8
2,RKLRTVPGVPLIHLT,≤ 0

# Target: SpHof1
# Assay: as above
# In short: as §1
row,Binder,SPOT peptide array binding signal intensity
1,GAGERPRLVPRPINV,5.5
2,RKLRTVPGVPLIHLT,22.8

# Target: SpHof1-2
# Assay: as above
# In short: as §1
row,Binder,SPOT peptide array binding signal intensity
1,GAGERPRLVPRPINV,6
2,RKLRTVPGVPLIHLT,2

# Target: SpHof1-3
# Assay: as above
# In short: as §1
row,Binder,SPOT peptide array binding signal intensity
1,GAGERPRLVPRPINV,5.75
2,RKLRTVPGVPLIHLT,229

# Target: SpHse1
# Assay: as above
# In short: as §1
row,Binder,SPOT peptide array binding signal intensity
1,GAGERPRLVPRPINV,≤ 0
2,RKLRTVPGVPLIHLT,68.8

# Target: SpLsb1
# Assay: as above
# In short: as §1
row,Binder,SPOT peptide array binding signal intensity
1,GAGERPRLVPRPINV,410
2,RKLRTVPGVPLIHLT,3.25

# Target: SpLsb4
# Assay: as above
# In short: as §1
row,Binder,SPOT peptide array binding signal intensity
1,GAGERPRLVPRPINV,740
2,RKLRTVPGVPLIHLT,369

# Target: SpMyo1
# Assay: as above
# In short: as §1
row,Binder,SPOT peptide array binding signal intensity
1,GAGERPRLVPRPINV,4.75
2,RKLRTVPGVPLIHLT,2.75

# Target: SpNbp2
# Assay: as above
# In short: as §1
row,Binder,SPOT peptide array binding signal intensity
1,GAGERPRLVPRPINV,≤ 0
2,RKLRTVPGVPLIHLT,7.5

# Target: SpPex13
# Assay: as above
# In short: as §1
row,Binder,SPOT peptide array binding signal intensity
1,GAGERPRLVPRPINV,≤ 0
2,RKLRTVPGVPLIHLT,≤ 0

# Target: SpRvs167
# Assay: as above
# In short: as §1
row,Binder,SPOT peptide array binding signal intensity
1,GAGERPRLVPRPINV,6.67
2,RKLRTVPGVPLIHLT,616

# Target: SpSla1-D1-D2
# Assay: as above
# In short: as §1
row,Binder,SPOT peptide array binding signal intensity
1,GAGERPRLVPRPINV,4
2,RKLRTVPGVPLIHLT,1

# Target: SpSla1-D3
# Assay: as above
# In short: as §1
row,Binder,SPOT peptide array binding signal intensity
1,GAGERPRLVPRPINV,1
2,RKLRTVPGVPLIHLT,≤ 0
